In PubChem BioAssay:
Activity calls are given as the source filed them.

How the values were obtained:
[1] = test system: Human papillomavirus type 1a protein E7 (residues 44-93); assay: small molecules binding HPV E7 44-93 – biochemical, small-molecule microarray, residues 44-93, 635 nm fluorescence, primary screen (AID 1108); conditions: fluorescence 635 nm, higher = more signal;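 note: E7 fragment applied at 1 µg/mL in TBST for 1 h at 4 C; score combines spot fluorescence with its signal to noise ratio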
[2] = hepatitis C replication reporter changes, two-sided – Huh7 cells, luciferase reporter, HCV replication inhibitor project, primary screen (AID 1109); conditions: Huh7 HCV replicon luciferase reporter, 48 h; higher = more signal;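 note: huh7 hepatoma cells harbouring a luciferase neomycin HCV replicon reporter; luciferase luminescence as measure of HCV replicon replication; test concentration not given here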
[3] = biological target: Left-right determination factor 2 (Homo sapiens) (UniProt O00292); assay: small molecules binding LEFTY2 protein – biochemical, small-molecule microarray, 635 nm fluorescence scan, primary screen (AID 1110); conditions: higher = more signal
[4] = biological target: Calmodulin-1 (Homo sapiens) (UniProt P0DP23); assay: small molecules binding calmodulin-1 with EGTA – biochemical, small-molecule microarray, Cy5-labelled CALM1, profiling panel (AID 1111); conditions: Cy5-CALM1 binding fluorescence, higher = more signal;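 note: labelled calmodulin applied in Tris saline Tween buffer holding calcium plus EGTA and DTT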
[5] = biological target: Calmodulin-1 (Homo sapiens) (UniProt P0DP23); assay: small molecules binding Ca-loaded calmodulin-1 – biochemical, small-molecule microarray, Cy5-labelled CALM1, plus calcium, artefact control for SMM control-protein annotation, profiling panel (AID 1112); conditions: Cy5-CALM1 binding fluorescence, higher = more signal;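 note: score merges spot fluorescence with signal to noise from triplicate slides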
[6] = probe aWnt5a binding to arrayed compounds – biochemical, biotinylated probe, 635/667 nm fluorescence, primary screen (AID 1113); conditions: small-molecule microarray, higher = more signal;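 note: score merges 667 nm fluorescence intensity with signal-to-noise per printed feature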
[7] = probe aShh binding to arrayed compounds – biochemical, biotinylated probe, 635/667 nm fluorescence, primary screen (AID 1114); conditions: small-molecule microarray, higher = more signal;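 note: probe is biotin-labelled aShh protein from a stem cell growth factor screen; measures binding of labelled protein to compounds printed on the slide; score merges feature fluorescence at 667 nm with signal-to-noise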
[8] = probe aNog binding to arrayed compounds – biochemical, biotinylated probe, 635/667 nm fluorescence, primary screen (AID 1115); conditions: small-molecule microarray, higher = more signal;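 note: probe is biotinylated aNog protein used at 0.15 µg/mL for 1 h at 4 C; z-score combines 667 nm fluorescence of each spot with its signal to noise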
[9] = biological target: Torsin-1A-interacting protein 1 (Homo sapiens) (UniProt Q5JTV8); assay: compound microarray binding of lysate hLAP1 – cell lysate, small-molecule microarray, COS7 lysate, 635/667 nm fluorescence, primary screen (AID 1116); conditions: 635 nm fluorescence, higher = more signal
[10] = biological target: Alpha-bungarotoxin (Bungarus multicinctus) (UniProt P60615); assay: compounds binding labelled alpha-BTX control protein – biochemical, small-molecule microarray, Alexa647 label, 635/667 nm fluorescence, artefact control for SMM control protein annotation, profiling panel (AID 1117); conditions: alpha-BTX-A647 binding fluorescence, higher = more signal
Albumin (Bos taurus) = Albumin (Bos taurus) (UniProt P02769); assay: compounds binding labelled BSA control protein – biochemical, small-molecule microarray, Alexa647 label, 635/667 nm fluorescence, artefact control for SMM control protein annotation, profiling panel (AID 1118); conditions: BSA-A647 binding, fluorescence 635 nm, higher = more signal;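 note: score merges 667 nm emission intensity and signal-to-noise per printed compound spot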
[11] = probe aXIP binding to arrayed compounds – biochemical, NeuroSMM set, 635/667 nm fluorescence, primary screen (AID 1119); conditions: small-molecule microarray, higher = more signal, called active from +8 up or from −8 down;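 note: probe is the protein aXip251-270 applied at 1 µg/mL to compound-printed slides; binding of probe to printed compounds measured as 667 nm fluorescence plus signal to noise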
[12] = probe aNOTCH3 binding on compound microarray – biochemical, small-molecule microarray, 635/667 nm fluorescence, primary screen (AID 1120); conditions: higher = more signal;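 note: probe is a biotin-tagged antibody raised against NOTCH3 rather than NOTCH3 protein; score merges spot fluorescence near 667 nm with spot signal to noise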
[13] = probe aNOTCH2 binding on compound microarray – biochemical, small-molecule microarray, 635/667 nm fluorescence, primary screen (AID 1121); conditions: higher = more signal;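 note: score merges feature fluorescence read at 667 nm with its signal to noise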
[14] = biological target: Carbonic anhydrase 2 (Homo sapiens) (UniProt P00918); assay: compounds binding carbonic anhydrase 2 – biochemical, small-molecule microarray, Alexa647-labelled CAII, profiling panel (AID 1122); conditions: CAII-A647 binding fluorescence, higher = more signal
[15] = COS7 lysate on small-molecule microarray, probe aHis, 635 nm (AID 1123); conditions: COS7 cell lysate, fluorescence, higher = more signal;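 note: z-score combines 667nm fluorescence intensity with signal-to-noise per printed compound spot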
[16] = probe aLAP1 signal on lysate-treated microarray – cell lysate, small-molecule microarray, COS7 lysate, primary screen (AID 1124); conditions: probe aLAP1, fluorescence, higher = more signal;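 note: lysate comes from COS7 cells expressing LAP1 and is applied at 0.3 µg/mL; score merges spot fluorescence near 667 nm with signal-to-noise over triplicate slides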
Sam68 (KHDRBS1) = assay: compounds binding KHDRBS1 protein – biochemical, small-molecule microarray, 635 nm fluorescence, primary screen (AID 1125); conditions: higher = more signal;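 note: score merges 667 nm channel intensity with signal to noise over triplicate slides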
[17] = test system: Chordin-like protein 2 (CHRDL2); assay: compounds binding chordin-like 2 – biochemical, small-molecule microarray, 635 nm fluorescence, primary screen (AID 1126); conditions: fluorescence 635 nm, higher = more signal;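 note: printed compound slides probed with Chrdl2 protein at 4 µg/mL for 1 h at 4 C; score merges 667 nm emission intensity with signal to noise over three replicate slides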
[18] = biological target: Concanavalin-A (Canavalia ensiformis) (UniProt P02866); assay: compounds binding concanavalin A lectin – biochemical, small-molecule microarray, Alexa647 label, 635 nm, artefact control for SMM control protein annotation, primary screen (AID 1127); conditions: ConA-A647 binding fluorescence, higher = more signal;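 note: z combines 667 nm emission intensity with signal-to-noise across three replicate slides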
Chain of Concanavalin-A (Canavalia ensiformis) (P02866 whole entry, looked up): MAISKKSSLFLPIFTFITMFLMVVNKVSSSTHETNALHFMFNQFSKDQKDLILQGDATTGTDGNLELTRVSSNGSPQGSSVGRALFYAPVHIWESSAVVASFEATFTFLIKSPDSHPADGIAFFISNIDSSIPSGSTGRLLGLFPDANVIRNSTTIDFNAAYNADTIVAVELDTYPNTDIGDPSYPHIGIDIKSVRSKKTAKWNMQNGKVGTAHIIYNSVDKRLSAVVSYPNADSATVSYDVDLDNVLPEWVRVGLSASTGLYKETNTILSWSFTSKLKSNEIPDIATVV

Chain of Alpha-bungarotoxin (Bungarus multicinctus) (P60615 whole entry, looked up): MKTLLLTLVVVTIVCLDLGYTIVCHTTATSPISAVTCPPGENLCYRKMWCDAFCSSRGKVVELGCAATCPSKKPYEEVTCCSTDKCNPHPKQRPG
Chain of Albumin (Bos taurus) (P02769 whole entry, looked up): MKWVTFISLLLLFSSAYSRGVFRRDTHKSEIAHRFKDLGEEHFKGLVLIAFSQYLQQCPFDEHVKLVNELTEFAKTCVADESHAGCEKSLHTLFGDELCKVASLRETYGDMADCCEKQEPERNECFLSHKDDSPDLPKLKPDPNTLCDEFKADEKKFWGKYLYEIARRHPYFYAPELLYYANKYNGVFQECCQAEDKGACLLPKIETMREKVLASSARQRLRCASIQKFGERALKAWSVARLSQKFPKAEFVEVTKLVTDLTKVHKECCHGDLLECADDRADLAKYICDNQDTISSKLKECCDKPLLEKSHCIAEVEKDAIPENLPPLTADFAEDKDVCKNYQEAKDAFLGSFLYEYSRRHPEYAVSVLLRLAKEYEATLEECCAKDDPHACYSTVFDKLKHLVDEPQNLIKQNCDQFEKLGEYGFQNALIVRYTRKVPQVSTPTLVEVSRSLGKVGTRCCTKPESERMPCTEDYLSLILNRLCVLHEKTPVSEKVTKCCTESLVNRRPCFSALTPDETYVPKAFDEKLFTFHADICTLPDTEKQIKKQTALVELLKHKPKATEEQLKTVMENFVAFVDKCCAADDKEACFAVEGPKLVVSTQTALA
Chain of Left-right determination factor 2 (Homo sapiens) (O00292 whole entry, looked up): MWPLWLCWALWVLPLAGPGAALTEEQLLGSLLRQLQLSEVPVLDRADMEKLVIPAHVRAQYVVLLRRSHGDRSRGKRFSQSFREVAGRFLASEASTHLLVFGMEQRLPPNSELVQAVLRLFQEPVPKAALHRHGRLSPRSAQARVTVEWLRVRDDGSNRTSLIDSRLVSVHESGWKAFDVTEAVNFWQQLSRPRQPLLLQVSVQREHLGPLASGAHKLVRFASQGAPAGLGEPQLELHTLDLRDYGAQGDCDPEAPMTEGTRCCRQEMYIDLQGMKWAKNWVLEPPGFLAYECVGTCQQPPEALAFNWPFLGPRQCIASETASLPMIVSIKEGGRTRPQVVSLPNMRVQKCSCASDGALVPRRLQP
Chain of Torsin-1A-interacting protein 1 (Homo sapiens) (Q5JTV8 whole entry, looked up): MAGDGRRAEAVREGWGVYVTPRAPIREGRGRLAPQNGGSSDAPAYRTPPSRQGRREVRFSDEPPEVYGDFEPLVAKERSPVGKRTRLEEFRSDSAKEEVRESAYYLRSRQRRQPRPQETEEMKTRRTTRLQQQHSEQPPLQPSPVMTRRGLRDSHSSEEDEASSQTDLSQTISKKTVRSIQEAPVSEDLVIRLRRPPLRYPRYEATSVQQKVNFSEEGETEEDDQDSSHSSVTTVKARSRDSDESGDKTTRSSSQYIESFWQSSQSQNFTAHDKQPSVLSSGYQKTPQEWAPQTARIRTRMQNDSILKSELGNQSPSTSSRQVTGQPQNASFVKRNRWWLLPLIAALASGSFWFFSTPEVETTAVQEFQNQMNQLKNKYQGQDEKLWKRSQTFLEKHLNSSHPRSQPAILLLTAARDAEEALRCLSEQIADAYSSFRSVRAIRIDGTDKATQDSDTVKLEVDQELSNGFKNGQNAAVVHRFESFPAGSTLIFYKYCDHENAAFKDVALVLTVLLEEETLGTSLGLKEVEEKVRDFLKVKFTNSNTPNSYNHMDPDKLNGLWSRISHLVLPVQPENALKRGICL

COc1ccc(CCNC(=O)[C@@H]2c3ccccc3C(=O)N(Cc3ccc(OC(F)(F)F)cc3)[C@H]2c2ccc(CO)cc2)cc1
composite z-score [1]: 1.38 | z-score [2]: -1.81 | composite z-score [3]: -0.264 | composite z-score [4]: 0.107 | composite z-score [5]: -0.12 | composite z-score [6]: -0.146 | composite z-score [7]: -0.147 | composite z-score [8]: 0.28 | composite z-score [9]: 1 | composite z-score [10]: -0.0177 | composite z-score (Albumin (Bos taurus)): 0.59 | composite Z-score [11]: -0.313 (inactive) | composite z-score [12]: -0.0077 | composite z-score [13]: -0.0029 | composite z-score [14]: 0.497 | composite z-score [15]: 1.53 | composite z-score [16]: 0.983 | composite z-score (Sam68 (KHDRBS1)): 1.07 | composite z-score [17]: 0.0372 | composite z-score [18]: 0.485

CC(C)(C)N1CC=CC23O[C@@H]4C=CCOC(=O)[C@@H]4[C@H]2C(=O)N(CCCCCO)[C@@H]3C1=O (stereo not given in full)
composite z-score [1]: -1.2 | z-score [2]: -0.394 | composite z-score [3]: -0.788 | composite z-score [4]: -0.821 | composite z-score [5]: -0.0669 | composite z-score [6]: -0.169 | composite z-score [7]: -0.221 | composite z-score [8]: 1.03 | composite z-score [9]: 2.1 | composite z-score [10]: -1.45 | composite z-score (Albumin (Bos taurus)): 0.485 | composite Z-score [11]: 1.1 (inactive) | composite z-score [12]: -0.406 | composite z-score [13]: -0.229 | composite z-score [14]: 0.82 | composite z-score [15]: 0.121 | composite z-score [16]: 1.25 | composite z-score (Sam68 (KHDRBS1)): -0.87 | composite z-score [17]: -0.612 | composite z-score [18]: -2.63

O=C1C2C=CC(C(O)c3ccc(F)cc3)N(Nc3ccccc3)C2C(=O)N1c1ccccc1 (stereo not given)
composite z-score [1]: 1.42 | z-score [2]: -0.379 | composite z-score [3]: -0.238 | composite z-score [4]: 0.691 | composite z-score [5]: 0.619 | composite z-score [6]: 0.0597 | composite z-score [7]: -0.289 | composite z-score [8]: 0.195 | composite z-score [9]: 0.691 | composite z-score [10]: 1.97 | composite z-score (Albumin (Bos taurus)): 0.843 | composite Z-score [11]: 0.121 (inactive) | composite z-score [12]: 0.189 | composite z-score [13]: 0.0449 | composite z-score [14]: 0.734 | composite z-score [15]: 2.88 | composite z-score [16]: -0.364 | composite z-score (Sam68 (KHDRBS1)): 0.654 | composite z-score [17]: -0.527 | composite z-score [18]: -0.398

COCCOC(=O)N1C(=O)[C@@]2(c3ccccc31)[C@H](C(=O)Nc1nc3ccccc3s1)[C@H]1C(=O)O[C@H](c3ccccc3)[C@H](c3ccccc3)N1[C@@H]2c1ccc(OCCO)cc1
composite z-score [1]: 1.37 | z-score [2]: -2.05 | composite z-score [3]: 0.382 | composite z-score [4]: 1.31 | composite z-score [5]: 0.773 | composite z-score [6]: 0.135 | composite z-score [7]: -0.0626 | composite z-score [8]: 0.544 | composite z-score [9]: 0.96 | composite z-score [10]: 1.6 | composite z-score (Albumin (Bos taurus)): 0.735 | composite Z-score [11]: -0.533 (inactive) | composite z-score [12]: 0.127 | composite z-score [13]: -0.169 | composite z-score [14]: 0.287 | composite z-score [15]: 2.33 | composite z-score [16]: 1.39 | composite z-score (Sam68 (KHDRBS1)): 1.29 | composite z-score [17]: 0.594 | composite z-score [18]: 1.16

CC(C)(C)N1CC=CC23O[C@@H]4/C=C\CCCOC(=O)C4[C@H]2C(=O)N(CCO)[C@@H]3C1=O (stereo not given in full)
composite z-score [1]: -0.365 | z-score [2]: -0.95 | composite z-score [3]: -0.679 | composite z-score [4]: -0.0083 | composite z-score [5]: 0.443 | composite z-score [6]: -0.18 | composite z-score [7]: 0.0121 | composite z-score [8]: -0.261 | composite z-score [9]: -0.231 | composite z-score [10]: -0.709 | composite z-score (Albumin (Bos taurus)): 0.268 | composite Z-score [11]: 0.103 (inactive) | composite z-score [12]: -0.36 | composite z-score [13]: -0.204 | composite z-score [14]: 0.872 | composite z-score [15]: 0.575 | composite z-score [16]: 0.29 | composite z-score (Sam68 (KHDRBS1)): -0.13 | composite z-score [17]: -0.0702 | composite z-score [18]: -0.0702

O=C(O)[C@@]1(Cc2ccccc2)N=C(c2ccc(OCCCO)cc2)O[C@H]1c1ccccc1
composite z-score [1]: 0.843 | z-score [2]: -0.0284 | composite z-score [3]: -1.13 | composite z-score [4]: 0.102 | composite z-score [5]: 1.07 | composite z-score [6]: -0.0179 | composite z-score [7]: 0.216 | composite z-score [8]: 0.966 | composite z-score [9]: -0.514 | composite z-score [10]: 1.07 | composite z-score (Albumin (Bos taurus)): 0.32 | composite Z-score [11]: -0.419 (inactive) | composite z-score [12]: -0.0932 | composite z-score [13]: -0.147 | composite z-score [14]: 0.529 | composite z-score [15]: 1.29 | composite z-score [16]: -0.183 | composite z-score (Sam68 (KHDRBS1)): 0.499 | composite z-score [17]: -1.15 | composite z-score [18]: 0.649

CC(C)OC(=O)CC(=O)CC(O)c1ccc(C#N)cc1 (stereo not given)
composite z-score [1]: 0.443 | z-score [2]: -0.259 | composite z-score [3]: -0.461 | composite z-score [4]: -1.49 | composite z-score [5]: -1.46 | composite z-score [6]: -0.0405 | composite z-score [7]: -0.156 | composite z-score [8]: -0.397 | composite z-score [9]: 1.67 | composite z-score [10]: 1.75 | composite z-score (Albumin (Bos taurus)): -0.181 | composite Z-score [11]: 0.0371 (inactive) | composite z-score [12]: -0.0377 | composite z-score [13]: 0.174 | composite z-score [14]: 0.0258 | composite z-score [15]: 0.657 | composite z-score [16]: 0.649 | composite z-score (Sam68 (KHDRBS1)): 0.438 | composite z-score [17]: -1.19 | composite z-score [18]: -0.6

CC(C)C[C@@H]1NC(=O)[C@H]2C[C@@H](C(=O)NCCCCCNC(=O)CS)[C@@H](c3cccc(OCCO)c3)N2C1=O
composite z-score [1]: 1.38 | z-score [2]: -0.265 | composite z-score [3]: 1.25 | composite z-score [4]: 0.193 | composite z-score [5]: -0.364 | composite z-score [6]: -0.194 | composite z-score [7]: -0.358 | composite z-score [8]: -0.0428 | composite z-score [9]: 0.698 | composite z-score [10]: 0.812 | composite z-score (Albumin (Bos taurus)): 0.258 | composite Z-score [11]: -0.014 (inactive) | composite z-score [12]: 0.191 | composite z-score [13]: -0.0358 | composite z-score [14]: 0.561 | composite z-score [15]: 1.32 | composite z-score [16]: 0.438 | composite z-score (Sam68 (KHDRBS1)): 1.3 | composite z-score [17]: 1.39 | composite z-score [18]: 1
